# Measured values: PubChem BioAssay (NCATS)
# “And” between values parts separate entries of the source, which are not always exact repeats. Equal values may be shown once. A number with no mark means an inactive call. Inconclusive results are not listed. Where a call stands in place of a potency, no number is given. The source made the active and inactive calls. Calls come from the whole dose curve; as a rule, active = well fitted curve in the direction sought with a large enough effect; inconclusive = small, poorly fitted or top-dose-only effect, or another doubt; inactive = no such curve, though single readings can be large; an effect the other way counts as inactive or inconclusive.
# Assays:
# [1] = test system: Zika virus NS2B-NS3 protease (unlinked complex); test: Primary screen GU Rhodamine qHTS for Zika virus inhibitors: Unlinked NS2B-NS3 protease assay (AID 1347159); note: nearly all actives have a fitted effect of over 60% in size; note: potency is the fitted concentration of half-maximal effect
# In short: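 Percent inhibition derives from the 15-min fluorescence change (ex 480, em 540 nm), normalized to no-enzyme and no-inhibitor wells. Reactions contained 25 nM NS2B-NS3 complex and 1.5 microM substrate in 10 mM Tris-HCl pH 8.0.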
# [2] = test system: Zika virus NS2B-NS3 protease (linked construct); test: Primary screen NINDS Rhodamine qHTS for Zika virus inhibitors (AID 1347160); note: nearly all actives have a fitted effect of over 55% in size; note: potency is the fitted concentration of half-maximal effect
# In short: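 In 10 mM Tris-HCl pH 8.0 containing 0.01% Tween 20, linked NS2B-NS3 protease (25 nM final) is exposed to test compounds for 15 min. Cleavage of 1.5 microM Rhodamine110 substrate is tracked by fluorescence over 15 min.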
# [3] = target: Calcium and integrin-binding protein 1 (Homo sapiens) (UniProt Q99828); test: Primary qHTS for Identification of Calcium Integrin Binding Protein 1 (CIB1) Competitor (AID 1508620);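 note: GST tagged CIB1 binding a fluorescein labelled alphaIIb integrin peptide tracer; top concentration of the series differs between compounds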
# In short: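 Fluorescence polarization competition: CIB1-GST (1 uM final) preincubated with compound 15 min at room temperature, then FITC-labeled alphaIIb peptide (100 nM final) added for another 15 min. Polarization read at Ex 480/Em 540.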
# [4] = Primary qHTS for inhibitors of nuclear receptor binding SET domain protein 2 (NSD2) in an isogenic RCH-ACV NSD2 p.E1099K mutant (9B) (AID 1645876); note: potency is the fitted concentration of half-maximal effect; nearly all actives have a fitted effect of over 70% in size
# [5] = Primary qHTS for inhibitors of nuclear receptor binding SET domain protein 2 (NSD2) in an RCH-ACV wild type WT cells (2C) (AID 1645877); note: potency is the fitted concentration of half-maximal effect; nearly all actives have a fitted effect of over 70% in size
# [6] = target: Glutathione peroxidase 1 (Homo sapiens) (UniProt P07203); test: Primary qHTS Assay for Inhibitors of Recombinant Selenoprotein Glutathione Peroxidase 1 (GPX1) (AID 1845191); note: nearly all actives have a fitted effect of over 65% in size
# In short: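 Recombinant GPX1 (10 nM final) was preincubated with compound for 30 min at room temperature, then reacted with 1 mM GSH, 0.5 mM CHP, 0.5 mM NADPH and 100 nM glutathione reductase; NADPH fluorescence (340/450 nm) was read at 0 and 15 min.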
# [7] = target: Phospholipid hydroperoxide glutathione peroxidase GPX4 (Homo sapiens) (UniProt P36969); test: Primary qHTS Assay for Inhibitors of Recombinant Selenoprotein Glutathione Peroxidase 4 (GPX4) (AID 1845192); conditions: outcome: dose series up to 50 µM unless noted; note: nearly all actives have a fitted effect of over 65% in size; note: potency is the fitted concentration of half-maximal effect
# In short: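 GR-coupled readout: 100 nM GR, 1 mM GSH, 0.5 mM NADPH; NADPH fluorescence (ex 340/em 450 nm) read at t=0 and after 15 min RT. GPX4 200 nM, preincubated 30 min with compound; substrate 0.5 mM CHP.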
# [8] = target: Luciferin 4-monooxygenase (Photinus pyralis) (UniProt P08659); test: Primary firefly luciferase (FLuc) qHTS assay for identification of artifact compounds. (AID 1845220); note: nearly all actives have a fitted effect of over 60% in size
# In short: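 qHTS, 15 min compound preincubation with substrate (10 uM luciferin, 10 uM ATP) at RT, then 10 nM FLuc; 5 min; luminescence; % inhibition vs no-enzyme/DMSO controls, 4-parameter Hill fit.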
# [9] = test system: Nanoluciferase (engineered Oplophorus gracilirostris luciferase); test: Primary Nanoluciferase (NLuc) qHTS assay for identification of artifact compounds. (AID 1845222)
# In short: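 Luminescence read-out of secreted NLuc in S16 cell conditioned medium (1:55); compounds tested with 15 min RT preincubation, then Nano-Glo substrate 1:100, 5 min. % inhibition vs no-enzyme and DMSO controls, 4-parameter Hill fit.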
# [10] = Primary redox qHTS assay for identification of artifact compounds. (AID 1845223)
# In short: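 Amplex Red (25 uM) and HRP (250 mU/mL) in HBSS, with compounds for 15 min, then 250 uM DTT for 30 min, room temperature, dark. Fluorescence 525/598 nm read; normalized to DMSO and 10 uM DA3003; Hill fit.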
# C33A = test: Primary qHTS to identify gynecologic anti-cancer compounds using libraries of approved drugs and bioactive compounds (AID 1345084); conditions: Gynecologic cancer cell panel viability, ATPlite luminescence, 48 h; series mostly up to 57.5 µM; note: nearly all actives have a fitted effect of over 55% in size
# In short: (§1)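 Cytotoxicity screen measuring ATP content by luciferase luminescence. Each compound is applied at five concentrations for 48 h at 37 C with 5% CO2.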
# CASKI = test: as above; conditions: Gynecologic cancer cell panel viability, ATPlite luminescence, 48 h; series mostly up to 57.5 µM
# In short: as §1
# Es-2 = test: as above; conditions: Gynecologic cancer cell panel viability, ATPlite luminescence, 48 h; series mostly up to 57.5 µM
# In short: as §1
# HeLa = test: as above; conditions: Gynecologic cancer cell panel viability, ATPlite luminescence, 48 h; series mostly up to 57.5 µM
# In short: as §1
# Hek293T = test: as above; conditions: Gynecologic cancer cell panel viability, ATPlite luminescence, 48 h, control line for the selectivity index; series mostly up to 57.5 µM
# In short: as §1
# JEG-3 = test: as above; conditions: Gynecologic cancer cell panel viability, ATPlite luminescence, 48 h; series mostly up to 57.5 µM
# In short: as §1
# PA-1 = test: as above; conditions: Gynecologic cancer cell panel viability, ATPlite luminescence, 48 h; series mostly up to 57.5 µM
# In short: as §1
# Tov-21-G = test: as above; conditions: Gynecologic cancer cell panel viability, ATPlite luminescence, 48 h; series mostly up to 57.5 µM
# In short: as §1
# Tov112D = test: as above; conditions: Gynecologic cancer cell panel viability, ATPlite luminescence, 48 h; series mostly up to 57.5 µM
# In short: as §1
# OV90 = test: as above; conditions: Gynecologic cancer cell panel viability, ATPlite luminescence, 48 h; series mostly up to 57.5 µM
# In short: as §1
# Calcium and integrin-binding protein 1 (Homo sapiens), sequence (Q99828 whole entry, looked up): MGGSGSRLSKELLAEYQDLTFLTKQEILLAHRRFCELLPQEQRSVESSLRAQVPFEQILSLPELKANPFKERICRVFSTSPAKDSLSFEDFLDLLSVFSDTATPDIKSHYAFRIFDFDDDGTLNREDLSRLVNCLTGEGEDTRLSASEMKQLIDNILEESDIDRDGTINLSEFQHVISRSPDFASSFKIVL
# Phospholipid hydroperoxide glutathione peroxidase GPX4 (Homo sapiens), sequence (P36969 whole entry, looked up): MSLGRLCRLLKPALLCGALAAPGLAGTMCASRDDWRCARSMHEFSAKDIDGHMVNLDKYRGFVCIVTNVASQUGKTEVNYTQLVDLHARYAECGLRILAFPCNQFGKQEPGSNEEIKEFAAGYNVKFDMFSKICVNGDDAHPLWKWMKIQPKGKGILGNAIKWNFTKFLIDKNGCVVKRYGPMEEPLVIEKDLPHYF
# Glutathione peroxidase 1 (Homo sapiens), sequence (P07203 whole entry, looked up): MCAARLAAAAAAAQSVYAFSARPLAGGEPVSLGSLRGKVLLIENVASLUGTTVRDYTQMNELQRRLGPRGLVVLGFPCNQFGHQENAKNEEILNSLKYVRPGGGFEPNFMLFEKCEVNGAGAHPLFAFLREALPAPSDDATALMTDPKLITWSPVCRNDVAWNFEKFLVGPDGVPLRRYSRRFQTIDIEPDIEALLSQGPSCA
Compound,Potency [1],Potency [2],outcome [3],Potency [4],Potency [5],Potency [6],Potency [7],Potency [8],Potency [9],Potency [10],Potency (C33A),Potency (CASKI),Potency (Es-2),Potency (HeLa),Potency (Hek293T),Potency (JEG-3),Potency (PA-1),Potency (Tov-21-G),Potency (Tov112D),Potency (OV90)
COc1cc(-c2cc(-c3ccc(N4CCNCC4)cc3)cnc2C)cc(OC)c1OC,inactive,inactive,inactive,9.34 µM (active),7.42 µM (active),inactive,inactive,inactive,inactive,inactive,inactive,inactive,inactive,inactive,inactive,inactive,inactive,inactive,inactive,
CN(Cc1ccc(C(=O)O)cc1)c1ccc(OCc2c(-c3c(Cl)cccc3Cl)noc2C2CC2)nc1C(F)(F)F,2 µM (active),2.51 µM (active),inactive,,,,,inactive,inactive,,inactive,inactive,inactive,inactive,inactive,inactive,inactive,inactive,inactive,inactive
Cn1cnc(-c2nccc3c(=O)[nH]c(OCCCC(F)(F)F)nc23)c1,,inactive,,2.9 µM (active),2.58 µM (active),,22.7 µM (active),inactive,inactive,inactive,inactive,inactive,,inactive,,,,,inactive,
O=C(c1ccc(F)c(F)c1Nc1ccc(I)cc1F)N1CC(O)([C@@H]2CCCCN2)C1,inactive,inactive,inactive,14.8 µM (active),14.5 µM (active) and 14.8 µM (active),inactive,inactive,inactive,inactive,inactive,,,,inactive,,inactive,inactive,,,
CNC(=O)c1cccc2cc(Oc3ccnc4cc(OCC5(N)CC5)c(OC)cc34)ccc12,inactive,inactive,,14.8 µM (active) and 20.6 µM (active),10.5 µM (active) and 23.1 µM (active),inactive,inactive,inactive,inactive,,inactive,inactive,inactive,inactive,inactive,inactive,,inactive,inactive,
CNc1ccc([N+](=O)[O-])cc1-n1cnc(-c2ccc(C(F)(F)F)cc2)c1,inactive,inactive,inactive,,,inactive,inactive,inactive,inactive,inactive,inactive,inactive,inactive,inactive,inactive,inactive,inactive,inactive,inactive,inactive
CC/C(=C(\c1ccc(O)cc1)c1ccc(OCCNC)cc1)c1ccccc1,inactive,inactive,,,,inactive,inactive,inactive,inactive,,inactive,inactive,inactive,inactive,inactive,inactive,inactive,inactive,inactive,inactive
COc1cccc(CNC(=O)Nc2nc(-c3ccncc3)cs2)c1,,inactive,inactive,7.28 µM (active),1.63 µM (active),inactive,inactive,inactive,inactive,inactive,inactive,inactive,inactive,,inactive,inactive,inactive,inactive,inactive,inactive
Cn1nccc1Nc1nccc(-c2ccn([C@H](CO)c3ccc(Cl)c(F)c3)c(=O)c2)n1,,inactive,inactive,7.28 µM (active) and 7.42 µM (active),10.3 µM (active) and 8.33 µM (active),inactive,inactive,inactive,,inactive,inactive,inactive,inactive,,inactive,,,inactive,inactive,
C=C(C)[C@@H]1CC[C@]2(C(=O)O)CC[C@]3(C)C(CCC4[C@@]5(C)C[C@@H](O)[C@H](O)C(C)(C)C5CC[C@]43C)C12 (stereo partly specified),,inactive,inactive,,,inactive,inactive,inactive,inactive,inactive,inactive,inactive,inactive,inactive,inactive,inactive,inactive,inactive,inactive,inactive
N#CCC(C1CCCC1)n1cc(-c2ncnc3[nH]ccc23)cn1 (stereo unspecified),,inactive,inactive,12.9 µM (active),20.5 µM (active),,18 µM (active),inactive,inactive,,inactive,inactive,inactive,inactive,inactive,inactive,inactive,inactive,inactive,inactive
CC1CCN(C(c2ccc(F)cc2)c2ccc(C(C)C(=O)O)cc2-c2ccc(C(F)(F)F)cc2)CC1 (stereo unspecified),1.58 µM (active),3.16 µM (active),inactive,14.5 µM (active),11.5 µM (active),inactive,inactive,inactive,inactive,inactive,inactive,inactive,inactive,,,inactive,inactive,inactive,inactive,inactive
COc1ccc(Cl)cc1[C@@]1(F)C(=O)Nc2cc(C(F)(F)F)ccc21,,inactive,inactive,7.28 µM (active),5.78 µM (active),,inactive,inactive,inactive,inactive,inactive,inactive,inactive,,,inactive,,inactive,,inactive
